From PubChem BioAssay (NCI)
The panel holds about 83,000 compounds, 20% with a hit somewhere; the sample as a whole holds those more often.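 Negative percent growth values reflect cell death: -40 means 40% of the cells present at the start died, and -100 means all died.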 Activity calls are given as the source filed them. The calls were made as follows: active = growth percent below 10; inactive = the rest.

The molecules below were run on MDA-MB-468 breast (assay: NCI-60 one-dose screen, 48 h (100 = growth as untreated, 0 = no growth, -100 = all killed)). Conditions: 10 µM unless noted.

| SMILES | growth |
| --- | --- |
| CCN(CC)CCSCCCNc1c(C)cnc2cc(Cl)ccc12 | 85.6% (inactive) |
| CCCCCCCCCCCC[n+]1c(C)cc(N)c2ccccc21 | -34% (active) |
| ClC1=C2NC=NC2n2c(nnc2-c2ccc(Cl)cc2)N1 (stereo not given) | 91.6% (inactive) |
| N#Cc1nc(-c2ccc(Cl)cc2)cc(-c2ccc(Nc3nc(N4CCCCC4)nc(N4CCCCC4)n3)cc2)c1N | 106% (inactive) |
| S=c1[nH]c(=S)c2c(-c3ccccc3)c(-c3ccccc3)oc2[nH]1 | 96.7% (inactive) |
| CCCCC/C=N/Nc1nc(C)cc(=O)[nH]1 | 105% (inactive) |
| Brc1cccc(-c2cc(-c3ccc4nccnc4c3)[nH]n2)c1 | 22.9% [25 µM] (inactive) |
| O=c1cc(NC2CCN(CCCc3ccccc3)CC2)c2cc(Cl)ccc2o1 | -13.1% (active) |
| COc1ccc(-c2cc(/C=C/C(=O)c3ccc(OC)c(OC)c3)[nH]n2)cc1 | 21.4% (inactive) |
| COc1ccc(/C=N/NC(=O)CSc2nc(-c3cnccn3)cc(-c3cccs3)c2C#N)cc1 | 83.1% (inactive) |
| O=[N+]([O-])c1c(F)cccc1Nc1cccc(F)c1 | 127% (inactive) |
| COc1ccc(Nc2ncccc2C(=O)NCc2cn(Cc3cccc(Oc4ccccc4)c3)nn2)cc1 | 4.17% (active) |
| CCCC(C)(C)COC(=O)c1cccc(N)c1 | 109% (inactive) |
| Cc1ccc(-c2n[nH]c(=O)c3noc(-c4ccc(C)cc4)c23)cc1 | -8.93% (active) |
| O=C(NCCCN1CCCCC1)c1ccc(-c2nc3ccc4[nH]ncc4c3c3c2CCCC3)cc1 | 35.4% (inactive) |
| O=[N+]([O-])c1ccc(O)c(-c2nc3ccccc3s2)c1 | 63.5% (inactive) |
| N#CSCC1CC(O)(c2ccccc2)CC(c2ccc(F)cc2)O1 (stereo not given) | 5.99% (active) |
| Cc1ccc(C)c(CN(C)C)c1O | 97.7% (inactive) |
| Cc1cc(N(CCCNc2ccnc3cc(Cl)ccc23)Cc2ccco2)nc(N2CCOCC2)n1 | 80.3% (inactive) |
| CCCCCCCCCCCCCCCCC1CC(=O)OC1=O (stereo not given) | 119% (inactive) |

| SMILES | growth |
| --- | --- |
| c1ccc(CNCCN(CCNCc2ccccn2)Cc2ccc3ccccc3c2)nc1 | -10% (active) |
| CCNCc1ccncc1 | 96.9% (inactive) |
| O=C(NCCNC(=O)c1cc(S(=O)(=O)NCCc2ccccc2)c(O)c(O)c1O)c1cc(S(=O)(=O)NCCc2ccccc2)c(O)c(O)c1O | 83.2% (inactive) |
| Oc1cccnc1CN1CCCC1 | 104% (inactive) |
| O=C(CCCCCCNC(=O)C(O)(O)C(F)(F)F)Nc1ncc(-c2ccc(Br)cc2)s1 | -35.8% (active) |
| CN(C)CCCC1(c2ccc(F)cc2)OCc2cc(-c3csc4ccccc34)ccc21 (stereo not given) | -68.5% (active) |
| O=c1c2c(c3ccccc3n1-c1ccccc1)NC(=S)NC2c1ccccc1 (stereo not given) | 74.4% (inactive) |
| C#Cc1cccc(NC(=O)c2ccccc2NC(=O)C=C)c1 | 70.9% [8.25 µM] (inactive) |
| CCC(=O)Nc1ccc(-c2nc(-c3cccc(OC)c3)c(-c3ccnc(Br)c3)[nH]2)cc1 | 38.9% (inactive) |
| O=C1NC(=O)C(c2ccc(Cl)cc2Cl)N1 (stereo not given) | 106% (inactive) |
| CC/C(=C(\CC)c1ccc(OCC[N+](C)(C)C)cc1)c1ccc(OC)cc1 | 2.58% (active) |
| COc1ccc(-c2nc3ccc(-c4nc5ccc(N6CCN(c7ccc(F)cc7)CC6)cc5[nH]4)cc3[nH]2)cc1OC | 67.4% (inactive) |
| COc1ccc(C(=O)/C=C/c2ccc(Cl)cc2)cc1S(N)(=O)=O | 57.3% (inactive) |
| COC(=O)[C@]12CC[C@@H](C(=O)/C=C/c3cccnc3)[C@@H]1[C@H]1CC[C@@H]3[C@@]4(C)C/C(=C/c5cccnc5)C(=O)C(C)(C)[C@@H]4CC[C@@]3(C)[C@]1(C)CC2 | -76.1% (active) |
| CCC(CC)n1c(C)cc(=O)n1C(CC)CC | 91.2% (inactive) |
| COc1ccc(C(=O)c2cc(C)c(OC)c(C)c2)c(OC)c1N(C(=O)C(Cl)Cl)C(=O)C(Cl)Cl | 21.6% (inactive) |
| O=C1NC(=O)C(c2ccccc2)(c2ccccc2)N1Cc1cn(-c2c3ccccc3nc3ccccc23)nn1 | 38.2% (inactive) |
| O=C1COCCN1c1ccc(NCc2cn(C(=O)c3ccc(Cl)cc3)c3ccccc23)cc1 | -66.6% (active) |
| O=c1oc2ccc(I)cc2c(=O)n1-c1ccc(Br)cc1F | -2.16% (active) |
| Nc1ccc(S(=O)(=O)c2ccc(Cl)cc2)cc1 | 91.7% (inactive) |
